Assay outcomes from PubChem BioAssay.
Only some compounds are listed: those with a hit (about 2.1% of all), similar ones and a draw of the others.
APP transl inh – APP translation inhibition; SH-SY5Y APP 5'UTR-luciferase reporter, luminescence; inhibition, % at 2 µM; actives 0.82% (n = 190,000); AID 1285;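 active = inhibition above a set limit, derived from the sample mean plus 3 SD, cut at about 45% in these data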
KLF5 inh – suppresses KLF5 promoter-driven expression; inhibition, % at 5 µM; DLD-1 KLF5 promoter-luciferase reporter, luminescence; actives 0.23% (n = 290,000);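 active = inhibition above a per-plate limit of that plate's mean compound inhibition plus 3 SD, cut at about 60% in these data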;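 also: higher means less KLF5 promoter-driven luciferase light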
BaF3 parental – counter-screen for JAK2V617F inhibitors: parental Ba/F3 viability inhibitors | inhibition, % at 5.6 µM | actives 1.1% (n = 220,000) | CellTiter-Glo ATP luminescence;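 active = inhibition above a per-campaign cutoff, the mean inhibition of all tested compounds plus 3 SD, cut at about 27% in these data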
aSyn UTR inh – MLPCN primary screen, SNCA 5' untranslated region; alpha-synuclein 5'UTR reporter, inhibitor activity; actives 0.82% (n = 300,000); inhibition, % (tested at 7.5 µM); in the data active = inhibition above about 60%;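 also: H4 neuroglioblastoma cells stably carrying SNCA 5'UTR luciferase fusion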
Ba/F3 V617F tox – lowers viability of Ba/F3 cells expressing EpoR and JAK2V617F | ATP luminescence | actives 1.1% (n = 220,000) | AID 1446 | inhibition, % at 5.6 µM;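 active = inhibition above the campaign mean plus 3 SD over all tested compounds, cut at about 24% in these data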;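 also: cytokine-independent growth of Ba/F3 cells driven by EpoR plus mutant JAK2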
IEC-6 cytotox – kills IEC-6 intestinal cells in KLF5 counter-screen; actives 0.78% (n = 290,000); IEC-6 cytotoxicity, luminescence viability; inhibition, % at 5 µM; AID 1825; in the data active = inhibition above about 22%
Numbers stand for hits; . = inactive; ? = inconclusive; / = not tested or not shown.

SMILES	APP transl inh	KLF5 inh	BaF3 parental	aSyn UTR inh	Ba/F3 V617F tox	IEC-6 cytotox
Cc1c(NC(=O)COC(=O)/C=C/c2ccc(Cl)cc2)c(=O)n(-c2ccccc2)n1C	.	.	.	.	.	.
Cc1c(NC(=O)COC(=O)C(c2ccc(Cl)cc2)C(C)C)c(=O)n(-c2ccccc2)n1C (configuration not stated)	/	.	97	.	.	.
O=C(O)c1ccc2c3c(ncnc13)-c1ccccc1C2=O	.	.	.	106.6	.	.
Cc1cccc(N2CC(O)(c3cccs3)[N+]3=C2CCCC3)c1C (configuration not stated)	.	.	36	.	24	.
OCCN1CCN(Cc2cc(Cl)c3cccnc3c2O)CC1	.	.	.	.	.	.
CC(C)(C)c1cn(-c2ccc(Cl)cc2)c(=S)[nH]1	.	.	.	.	.	.
Cc1nc(N)nc(N)c1CCCc1ccc(Cl)c(Cl)c1	/	/	/	91.8	/	/
CC1CC2(CCCC2)Nc2ccc(F)cc21 (configuration not stated)	/	.	/	.	/	.
Cc1ccc(S(=O)(=O)N[C@@H](Cc2ccccc2)C(=O)N2CCC(C(=O)N[C@@H](CC(C)C)C(=O)O)CC2)cc1	/	.	/	.	/	.
COc1cccc(/C=N/NC(=O)c2cc3c(OC)cccc3[nH]2)c1O	45.3	.	.	85.5	.	.
COc1ccc(-n2ncc(Cl)c(Cl)c2=O)cc1	92	.	.	.	.	61
Brc1ccc(-c2csc3[n+]2CCCCC3)cc1	.	.	54.8	.	54.8	.
O=C(Oc1ccc(Cl)c2cccnc12)N1CCOCC1	.	.	.	.	.	.
CCC(C)N1CC(O)=C(c2nc3ccccc3[nH]2)C1=N (configuration not stated)	.	.	90	.	.	.
CCSc1nc2sc3c(c2c(=O)n1-c1ccc(OC)cc1)CCN(C)C3	/	.	38	.	.	.
O=C(Nc1ccc(-c2nc3ccccc3[nH]2)cc1)C1CCCO1 (configuration not stated)	.	.	.	77	.	.
O=C(/C=C/c1cccc([N+](=O)[O-])c1)n1cnc2ccccc21	51	.	.	.	.	.
O=C(/C=C/Nc1ccc(F)cc1Br)c1ccccc1	.	.	.	70	.	.
CC1(C)Cc2ccccc2C(N/N=C/c2ccc(Cl)cc2)=N1	.	.	.	.	.	.
Cc1ccc(CSc2nnc(SCC(=O)N/N=C/c3ccccc3OCC(=O)O)s2)cc1	/	.	.	62	.	.
COc1ccc(-c2cc3c(=O)n(CC(=O)NCCCN4CCC(Cc5ccccc5)CC4)ncn3n2)cc1	/	.	/	96	/	.
O=C(c1ccccc1)c1cc(Cl)ccc1N1C(=O)C=CC1=O	80	.	.	/	.	.
CCN(CC)CCNC(=O)c1ccc(NC(=O)/C=C/c2ccc3ccccc3n2)cc1	/	.	/	.	/	.
COc1ccccc1NC(=O)NC1CCS(=O)(=O)C1 (configuration not stated)	/	.	/	.	/	.
COc1cc([N+](=O)[O-])cc(/C=N/NC(=O)c2ccc(NC(=O)c3ccc(C)cc3)cc2)c1O	87	.	.	.	.	.
SMILES	APP transl inh	KLF5 inh	BaF3 parental	aSyn UTR inh	Ba/F3 V617F tox	IEC-6 cytotox
NS(=O)(=O)c1ccc(CCNC(=O)c2ccc[nH]c2=S)cc1	/	.	/	.	/	.
COCc1cc(CN2CCCC2)c(O)c2ncccc12	.	.	59	?	72	.
COc1ccc(/C=N/n2cnc3c([nH]c4ccc(C)cc43)c2=O)cc1CN1CCCC1	/	.	.	.	.	.
Cn1c(=O)n(C)c2cc(NS(=O)(=O)c3ccc4c(c3)CCCC4)ccc21	.	.	27.6	.	24.8	.
CCC(=O)Nc1nc2ccccc2n1CCN1CCOCC1	.	.	.	.	.	.
O=C(O)COc1ccccc1C(Nc1cccnc1)c1cc(Cl)c2cccnc2c1O (configuration not stated)	.	.	.	.	.	.
O=C(Nc1ccc(S(=O)(=O)Nc2cnc3ccccc3n2)cc1)c1ccc(Cl)c([N+](=O)[O-])c1	/	.	/	.	/	.
COc1ccc(C(C)NC(=O)Cc2cccs2)cc1OC (configuration not stated)	/	.	/	.	/	.
CCC(=O)Nc1nc2ccccc2n1Cc1ccc(C)cc1	.	.	.	77	.	.
Cc1nc2cc(N3CCN(C)CC3)c(NC(=O)Cc3ccccc3)cc2c(=O)n1Cc1ccccc1	.	.	.	.	.	.
Cc1ccc(NC(=O)C(=O)NCC2OCCc3ccccc32)cc1 (configuration not stated)	.	.	.	.	.	.
CCCCOC(=O)Nc1ccc(S(=O)(=O)Nc2onc(C)c2C)cc1	/	.	/	.	/	.
COc1ccccc1-c1c(-c2ccc(O)cc2O)n[nH]c1C(F)(F)F	/	.	45	.	48	.
CCC(=O)N1c2ccc(S(=O)(=O)NCCc3ccccc3)cc2CC1C (configuration not stated)	/	.	/	.	/	.
O=C(Nc1ccccn1)c1ccc2nc(-c3ccccc3)c(-c3ccccc3)nc2c1	.	.	.	.	.	.
Cc1ccc(NC(=O)c2ccc([N+](=O)[O-])o2)cc1S(=O)(=O)N1CCOCC1	58	.	.	.	.	.
O=[N+]([O-])c1ccc(COc2ccc(Br)cc2CN2CCOCC2)cc1	.	.	90.0	.	.	.
Cc1[nH]c(=S)[nH]c(=O)c1CCOc1ccccc1	.	.	.	.	.	.
Cc1ccc(C(C)C)c(OCc2ccc(C(=O)N/N=C/c3ccc(O)c(O)c3)cc2)c1	49.9	.	78.3	.	38.7	.
Cc1ccc(-c2c[n+](Cc3ccc(Cl)c(Cl)c3)c3n2CCC3)cc1	.	.	72.7	.	78.4	.
Cc1ccc(N=Nc2ccc(O)c3ncccc23)cc1	78	.	.	86	.	.
COc1ccc(C)cc1NC(=O)C1CCN(S(=O)(=O)c2ccc3c(c2)C(C)(C)C(=O)N3C)CC1	/	.	/	.	/	.
Cc1csc2ncnc(NCCc3ccccn3)c12	.	.	77.5	.	36.9	.
NNC(=O)c1cccc(COc2ccc3c(c2)CCC3)c1	.	.	.	70.6	.	.
CS(=O)(=O)N(CC(=O)N1CCc2ccccc2C1)c1ccc2c(c1)OCO2	.	.	93	.	.	.
SMILES	APP transl inh	KLF5 inh	BaF3 parental	aSyn UTR inh	Ba/F3 V617F tox	IEC-6 cytotox
CCc1c(C)nc(Nc2nc(C)c3ccc(OC)cc3n2)[nH]c1=O	.	.	.	.	.	.
Cc1ccc(Cl)cc1N1CCN(c2cccc[n+]2C)CC1	.	.	65	.	82	.
Cc1ccc(CN2C(=O)/C(=C\c3ccc(C(=O)NCc4cccnc4)cc3)Oc3ccccc32)cc1	71.7	.	.	101.5	.	.
Cc1ccc(C)c(NC(=O)c2cc(-c3cc(C)c(C)cc3O)n[nH]2)c1	/	.	/	.	/	.
C/C(=N/NC(=O)c1cc(C2CC2)[nH]n1)c1cccs1	.	.	.	84.3	.	.
O=C1COc2ccc(C(=O)COC(=O)c3cc(S(=O)(=O)N4CCOCC4)ccc3F)cc2N1	/	.	/	.	/	.
Cc1cccc(NC(=O)c2cc(-c3cccnc3)nc3c(C)cccc23)n1	/	.	/	.	/	.
CC(C)c1csc(CN2CCC(n3nccc3NC(=O)Cc3ccccc3)CC2)n1	/	.	/	.	/	.
CCc1nc(C)cn1S(=O)(=O)c1ccc([N+](=O)[O-])cc1	.	.	.	.	.	.
Cc1cccc(N2CCN(C(=O)CCCn3c(=O)[nH]c4ccsc4c3=O)CC2C)c1 (configuration not stated)	/	.	/	.	/	.
